# Assay results published in PubChem BioAssay AID1508602 (The Scripps Research Institute Molecular Screening Center, 2020).
# About 6,800 (1%) of roughly 650,000 compounds were called active. Rule as the data show it: active = activation above about 4.9%; inactive = the rest. For the sample, actives were picked, then their nearest neighbours and some compounds at random.
# Molecular target: G-protein coupled receptor 151 (Homo sapiens) (UniProt Q8TDV0)
# Assay: activates the human receptor GPR151, primary screen, cell-based, PathHunter beta-arrestin, luminescence (AID 1508602);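 also: 0% = median of compound wells and 100% = cells with positive control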
# Conditions: PathHunter beta-arrestin GPR151 cells, at 11.2 µM, stronger effect = higher value
# Chain of G-protein coupled receptor 151 (Homo sapiens) (Q8TDV0 whole entry, looked up): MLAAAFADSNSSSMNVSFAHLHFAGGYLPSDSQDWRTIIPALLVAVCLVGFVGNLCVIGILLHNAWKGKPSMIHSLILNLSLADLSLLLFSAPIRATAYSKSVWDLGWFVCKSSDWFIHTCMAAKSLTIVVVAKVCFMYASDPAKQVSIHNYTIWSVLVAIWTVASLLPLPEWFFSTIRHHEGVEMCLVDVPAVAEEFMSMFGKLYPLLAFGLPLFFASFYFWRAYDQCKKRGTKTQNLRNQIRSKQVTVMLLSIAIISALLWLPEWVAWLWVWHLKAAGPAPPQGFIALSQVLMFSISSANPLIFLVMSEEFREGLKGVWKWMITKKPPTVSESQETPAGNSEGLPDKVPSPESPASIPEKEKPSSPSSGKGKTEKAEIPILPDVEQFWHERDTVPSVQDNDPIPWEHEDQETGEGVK
row,SMILES,activation
1,COc1cc(Cl)c(CNCc2ccccc2)cc1OC,-1.13% (inactive)
2,COc1cc(OC)cc(-c2nc3ccccc3c(=O)n2NC(=O)Cc2cccs2)c1,1.45% (inactive)
3,COCCNC(=O)CSc1nccn1Cc1ccco1,4.92% (active)
4,CCC(C)C(=O)NCc1nnc2n1CCN(C(=O)c1sc(C)nc1C)CC2 (stereo unspecified),-0.99% (inactive)
5,CCOC(=O)Cc1coc(NC(=O)c2ccc(Cl)cc2)n1,5.28% (active)
6,CCN(CC)S(=O)(=O)c1ccc(N2CCCC2)c(NC(=O)c2ccc([N+](=O)[O-])o2)c1,5.27% (active)
7,Cc1cc(C(=O)N2CCOCC2)c2ccccc2n1,-0.327% (inactive)
8,COc1cccc(/C=C(\C#N)c2nc3ccc(C)cc3[nH]2)c1OC,13.2% (active)
9,COc1ccc(NS(=O)(=O)c2cc3c4c(c2)CC(=O)N4CCC3)cc1Cl,3.82% (inactive)
10,COc1ccc(-c2noc(N3CCC(C(=O)NCCCN4CCN(C)CC4)CC3)n2)cc1,7.49% (active)
11,C/C(=N/NC(=O)c1ccccc1)c1ccc(F)cc1,-1.24% (inactive)
12,CCc1ccc(NC(=O)CCS(=O)(=O)c2cc3c(cc2Cl)NC(=O)CO3)cc1,0.977% (inactive)
13,Cc1cc(C)c(S(=O)(=O)Nc2cccc(N3CCCS3(=O)=O)c2)c(C)c1,0.72% (inactive)
14,CCN1CCN(Cc2cc([N+](=O)[O-])ccc2O)CC1,-0.921% (inactive)
15,Brc1cccc(-c2cnc3ccc(NC4CCOCC4)nn23)c1,-0.245% (inactive)
16,c1ccc(-c2ccccc2OCCNCCN2CCOCC2)cc1,-0.471% (inactive)
17,CC1CCCC(C)N1C(=O)COC(=O)c1ccc(Cl)cc1N (stereo unspecified),-1.01% (inactive)
18,Cc1cnc(CNC(=O)c2ccc3cncc(-c4cc5ccccc5o4)c3n2)cn1,-1.58% (inactive)
19,O=C(CN1C(=O)COc2ccc(Cl)cc21)Nc1ccccc1F,0.859% (inactive)
20,CN1CCN(CC(O)COCc2ccc3c(c2)OCO3)CC1 (stereo unspecified),10.1% (active)
21,Cc1cccc(CN[C@H]2C[C@H]3C(=O)N[C@@H](CC(C)C)C(=O)N3C2)c1,1.59% (inactive)
22,COc1ccc(-c2nnc(SCC(=O)Nc3ccc4c(c3)OCCO4)o2)cc1OC,0.0025% (inactive)
23,CCc1c(C(=O)N2CCN(c3cccc(Cl)c3)CC2)[nH]c(C)c1C(C)=O,4.26% (inactive)

row,SMILES,activation
1,CC12CCC(C(=O)Nc3ncc(Cl)cc3Cl)(CC1=O)C2(C)C (stereo unspecified),5.35% (active)
2,OCCC1CN(Cc2ccc3cc(F)ccc3n2)CCN1C1CCCC1 (stereo unspecified),9.5% (active)
3,Cc1ccc(C(=O)COC(=O)c2ccc3nc(-c4ccccc4)c(-c4ccccc4)nc3c2)cc1,-0.519% (inactive)
4,O=C(COc1ccc(Br)cc1Cl)NCCO,0.504% (inactive)
5,CC1=C(C(=O)Nc2ccccc2C(F)(F)F)C(c2ccccn2)C2=C(CC(C)(C)CC2=O)N1 (stereo unspecified),0.421% (inactive)
6,CSc1ncc(C(=O)NCCc2c[nH]c3ccccc23)c(C)n1,4.98% (active)
7,CN1CCN(c2ccc(-c3nc4ccc(C(=O)NCc5nc6ccccc6[nH]5)cc4s3)cc2)CC1,7.98% (active)
8,COc1ccc(NC(=O)c2cc3cccc(OC)c3oc2=O)cc1OC,-1.45% (inactive)
9,CC1CCN(C(=O)C2CCCN2c2nnc(N3CCCC3=O)s2)CC1 (stereo unspecified),0.834% (inactive)
10,CC(C)(C)c1ccc(S(=O)CC(O)CSc2nc(-c3cccs3)cc(-c3ccccc3)c2C#N)cc1 (stereo unspecified),0.807% (inactive)
11,Cn1c(=NC(=O)CN2C(=O)c3ccccc3C2=O)sc2cc(F)cc(F)c21,0.254% (inactive)
12,CC1=C(C(=O)Nc2ccc(Cl)cc2)C(c2ccc([N+](=O)[O-])cc2)n2nnnc2N1 (stereo unspecified),0.405% (inactive)
13,COc1ccccc1-n1c(C)nc2cc(C(=O)NCc3ccc4c(c3)OCO4)ccc21,-0.911% (inactive)
14,O=C(O)COc1ccc(NC(=O)/C=C/c2ccco2)cc1,3.09% (inactive)
15,O=C(CC12CC3CC(CC(C3)C1)C2)Nc1ccc2oc(=O)ccc2c1,6.05% (active)
16,CC(C)C[C@H]1NC(=O)[C@@H]2C[C@H](NCc3cc(F)ccc3F)CN2C1=O,-0.818% (inactive)
17,COc1ccc(C(=O)N2CCC(C(N)=O)CC2)cc1OC,1.14% (inactive)
18,CC(C)C(=O)NNS(=O)(=O)c1ccc([N+](=O)[O-])cc1,6.82% (active)
19,COc1ccc(COC(=O)C2=C(C)NC3=C(C(=O)CCC3)C2c2cccc([N+](=O)[O-])c2)cc1 (stereo unspecified),-0.575% (inactive)
20,Cn1c(=NC(=O)CN2C(=O)CCC2=O)sc2cc([N+](=O)[O-])ccc21,1.44% (inactive)
21,COc1cccc(-c2nc3nc(C)c(CCC(=O)NC4CCCC4)c(C)n3n2)c1,0.324% (inactive)
22,Cc1c2cnn(CC(=O)NCC(C)c3ccccc3)c(=O)c2c(C)n1Cc1ccccc1 (stereo unspecified),-0.872% (inactive)
23,O=C(CSc1nnnn1-c1ccc2c(c1)OCCO2)NNC(=O)c1ccco1,2.23% (inactive)
